# Measurements as given in PubChem BioAssay AID687028 (Broad Institute, 2013).
# In all, about 1,400 compounds went through this assay and about 55 (4%) were called active. How the calls were made is not given here. The list is a sample of the results. Measured potencies and affinities stand elsewhere.
# Test: viability loss in A549 cells – cell-based, plate reader, cherry-pick samples, cytotoxicity control, dose response (AID 687028);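 further: cells incubated with compound for three days before reading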
# Settings: series mostly up to 19.5 µM
row,SMILES,outcome
1,COc1ccccc1CN1[C@H](CO)[C@H]2c3ccccc3N(C(=O)c3ccncc3)C[C@H]21,inactive
2,COc1ccc(C)cc1N(CC(=O)Nc1ccc(S(=O)(=O)N2CCOCC2)cc1)S(C)(=O)=O,inactive
3,CCOc1ccc(C(=O)Nc2ccc(CN3CCOCC3)cc2)cc1Br,inactive
4,CCn1c(=O)n(CC)c2cc(N3CCCC3)c(NC(=O)c3ccc(C)cc3)cc21,inactive
5,Cc1ccccc1S(=O)(=O)N1C[C@@H](O)COC[C@@H]2O[C@H](CC(=O)N3CCCCC3)CC[C@H]21,inactive
6,C[C@@H]1CN([C@@H](C)CO)C(=O)Cc2cc(NS(=O)(=O)c3cn(C)cn3)ccc2O[C@H]1CN(C)Cc1ccc(C(=O)Nc2ccccc2N)cc1,inactive
7,CCCNC(=O)N1[C@H](CO)[C@@H](c2ccccc2)C12CN(C(=O)C1CCCCC1)C2,inactive
8,O=C(CN1CCN(c2cccc(C(F)(F)F)c2)CC1)N(C1CCCC1)C1CCS(=O)(=O)C1 (stereo unspecified),inactive
9,Cc1cc(OCC(=O)NC(Cc2ccc(Cl)cc2)C(=O)O)c2c(C)c(C)c(=O)oc2c1 (stereo unspecified),inactive
10,CCc1nc(SCc2ccccc2C)n[nH]1,inactive
11,Cc1ccc(CCN2CC(C(=O)NCCc3ccccc3)CC2=O)cc1 (stereo unspecified),inactive
12,Cc1noc(C)c1S(=O)(=O)Nc1cccc2c1O[C@H](CN(C)C(=O)NC(C)C)[C@H](C)CN([C@@H](C)CO)C2=O,inactive
13,CC(C)C[C@@H](COc1ccccc1)N1CCN(Cc2ccccc2)CCC1=O,inactive
14,COc1ccc(S(=O)(=O)Nc2ccc3c(c2)C(=O)N([C@@H](C)CO)C[C@H](C)[C@@H](CN(C)C(=O)Nc2ccc(C(F)(F)F)cc2)OCCCC[C@H](C)O3)cc1,inactive
15,C[C@H](CO)N1C[C@H](C)[C@@H](CN(C)C(=O)Nc2ccc(C(F)(F)F)cc2)OCCCC[C@H](C)Oc2ccc(NS(=O)(=O)c3cccs3)cc2C1=O,inactive
16,COc1ccc(NC(=O)N(C)C[C@H]2OCCCC[C@@H](C)Oc3ccc(NS(C)(=O)=O)cc3C(=O)N([C@H](C)CO)C[C@H]2C)cc1,inactive
17,C[C@H](CO)N1C[C@H](C)[C@@H](CN(C)C(=O)Nc2ccc(C(F)(F)F)cc2)OCCCC[C@H](C)Oc2ccc(NS(=O)(=O)c3ccc(F)cc3)cc2C1=O,inactive
18,COc1cccc(CNC(=O)[C@H]2[C@H](CO)[C@H]3Cn4c(ccc(-c5ccncc5)c4=O)[C@H]3N2C)c1,inactive
19,N#C[C@H]1[C@@H](c2ccc(C3=CCCCC3)cc2)[C@@H](CO)N1S(=O)(=O)c1cccc(F)c1,inactive
20,CCOc1ccc(NC(=O)CN(C)C(=O)c2ccccc2OCc2c(C)noc2C)cc1OCC,inactive
21,COc1ccc(N2CCN(c3cc(C(=O)NC4CCCCC4)ncn3)CC2)cc1OC,inactive
22,CC(C)(C)OC(=O)N[C@H]1C=C[C@@H](CC(=O)OCC(F)(F)F)C1,inactive
23,CCN(CC)c1ccc2cc(C(=O)NCc3ccc(F)cc3)c(=N)oc2c1,inactive
24,CC(=O)OCCCN(C)CC/C=C1/c2ccccc2CSc2ccccc21,inactive
25,CC(C)Oc1ccc(S(=O)(=O)N2CCOCC2)cc1NC(=O)Cc1ccsc1,inactive
26,Cc1ccccc1CN1CCN(CC(=O)NC(C)c2ccccc2)CC1 (stereo unspecified),inactive
